Measurements as given in PubChem BioAssay.
Calls of active or inactive are those of the source.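 How the source made its calls, unless noted: active means visual image review flags a hit and inhibition of aggregation exceeds 20%; inconclusive means visual hit but inhibition at or below 20%; inactive means no hit on visual image review.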

Experiment: inhibitors of TNFa-induced NFkB p65 translocation, primary screen, imaging, HUVEC, MLSMR starter and 10KST1 sets (AID 438;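 active means inhibition above 20% together with a positive visual image hit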;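 further: compound added about 3h40 before a 20 min TNFalpha stimulation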;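 on inhibition: signal is the nuclear over cytoplasmic p65 intensity ratio per well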)
Conditions: HUVEC TNFa-induced p65 nuclear translocation; cell count: measured here: nuclei count (cytotoxicity indicator), at 2.08 µM; inhibition: at 2 µM, stronger effect = higher value, 0% TNFa-plus-vehicle, 100% no-TNFa wells

Row | SMILES | inhibition | cell count
1 | CS(=O)(=O)Nc1ccc(C(=O)NCCc2ccccc2)cc1 | -2% (inactive) | 342
2 | Cc1ccc(S(=O)(=O)NCCC(=O)OCn2nnc3ccccc3c2=O)cc1 | -0.8% (inactive) | 603
3 | O=C(N1CCOCC1)N1CCC(NC(=O)C23CC4CC(CC(C4)C2)C3)CC1 | 9.1% (inactive) | 363
4 | COc1ccc(C(=O)N2CCOCC2)cc1Br | -7.6% (inactive) | 406
5 | Cc1ccc(S(=O)(=O)CCc2nnc(NC(=O)c3cnccn3)s2)cc1 | -46.9% (inactive) | 578
6 | O=C(C1CCN(S(=O)(=O)Cc2ccccc2)CC1)N1CCN(c2ncccn2)CC1 | -9.2% (inactive) | 354
7 | COc1ccc(C2CC(=O)c3c(C)nc(N4CCN(c5ccccc5)CC4)nc3C2)cc1 (stereo not given) | 5.6% (inactive) | 598
8 | Nc1nonc1C(=O)NCCNCc1cc(Br)ccc1OCc1ccccc1F | -2.4% (inactive) | 422
9 | CCCCN(CC)S(=O)(=O)c1ccc2c(c1)CCCN2C(C)=O | 2.9% (inactive) | 490
10 | Cc1c(Cc2ccccc2)sc(N)c1C(N)=O | -13% (inactive) | 335
11 | CCOC(=O)N1CCN(c2cc3nccnc3cc2F)CC1 | 3.1% (inactive) | 412
12 | N#Cc1nc(COc2ccccc2)oc1NCCN1CCOCC1 | 1.6% (inactive) | 778
13 | O=C(Nc1ccccc1)N1C(=O)C2(OCCO2)c2ccccc21 | 6.5% (inactive) | 397
14 | CCOC(=O)C1CCCN(C(=O)c2cc3c(C)nc4ccccc4c3o2)C1 (stereo not given) | -14.7% (inactive) | 525
15 | CC12C(=O)N(CCC(=O)O)C(=O)C1C1C=CC2C1 (stereo not given) | 23.6% (active) | 666
16 | CCCC(=O)N1CCN(c2ccc(NC(=O)c3ccc(Br)o3)cc2)CC1 | 0.6% (inactive) | 232
17 | Cc1ccc(Cn2ncc3c(NCCCN4CCOCC4)ncnc32)cc1 | -14.6% (inactive) | 642
18 | C/C(N)=C(/C#N)C(=O)COC(=O)COc1ccc(Cl)cc1 | 4.3% (inactive) | 500
19 | Nc1c(C(=O)NCCc2ccccc2)nnn1Cc1ccccc1 | 4.8% (inactive) | 564
20 | Cc1ccc(-n2c(Cc3cccn3C)nnc2SCC(=O)NCc2ccc3c(c2)OCO3)cc1 | -12.9% (inactive) | 567

Row | SMILES | inhibition | cell count
21 | COc1ccc(/C=N/n2c(=O)[nH]c3c([nH]c4ccc(C)cc43)c2=O)cc1CN1CCOCC1 | 2.6% (inactive) | 643
22 | C=CCn1c(C)cc(C(=O)CSc2nc3ccccc3c(=O)[nH]2)c1C | -0.8% (inactive) | 278
23 | O=C(NCc1ccco1)C1CCN(S(=O)(=O)N2CCC3(CC2)OCCO3)CC1 | 5.3% (inactive) | 358
24 | CCOC(=O)c1c(C)oc2ccc(OCC(=O)N(CC)CC)cc12 | -1.7% (inactive) | 422
25 | COc1ccc(-c2cc(C(=O)NCc3ccc(Cl)cc3)no2)cc1OC | -2.5% (inactive) | 358
26 | O=C(Nc1cccnc1N1CCOCC1)c1ccco1 | -0.3% (inactive) | 579
27 | COc1ccc2c(-c3cccnc3)cc(=O)[nH]c2c1 | 4.3% (inactive) | 363
28 | CC1(C)CC(=O)C2=C(C1)Nc1nc(SCCN3CCOCC3)[nH]c(=O)c1C2c1cccs1 (stereo not given) | -8.4% (inactive) | 549
29 | CCOc1ccc(C(=O)N(Cc2ccc(N(C)C)cc2)C2CCS(=O)(=O)C2)cc1 (stereo not given) | -12.2% (inactive) | 249
30 | CC(C)Oc1ccc(-c2nn(-c3ccccc3)cc2/C=c2\sc3ncnn3c2=O)cc1 | -4.6% (inactive) | 335
31 | CN(C)c1nc(Nc2ccc(Cl)cc2)nc(OCC#N)n1 | -23% (inactive) | 387
32 | Cc1ccc(C)n1NC(=O)c1ccco1 | -4.7% (inactive) | 692
33 | CCC1(C)Cc2c(C#N)c(N)n(-c3ccccc3)c(=O)c2CO1 (stereo not given) | -8.6% (inactive) | 531
34 | O=C1CC(c2ccc(S(=O)(=O)N3CCN(c4ccccc4)CC3)cc2)CN1 (stereo not given) | 0.3% (inactive) | 426
35 | COc1cccc(NC(=O)Cc2nnc(SCC(=O)c3ccccc3)n2C)c1 | 9.7% (inactive) | 454
36 | CCCC1CC(C)(C(=O)Cn2[nH]c(=O)ccc2=O)OC1=O (stereo not given) | -22.2% (inactive) | 580
37 | CS(=O)(=O)N(CC(=O)NC1CC1)c1cccc(F)c1 | -2.3% (inactive) | 387
38 | COc1ccc2c(c1)CCc1c(C(=O)NCc3cccnc3)noc1-2 | 5.4% (inactive) | 358
39 | CC(=O)Nc1ccc(S(=O)(=O)N(CC(=O)O)Cc2ccccc2)cc1 | 6% (inactive) | 487
40 | O=S(=O)(NCCc1ccncc1)c1cc(Br)ccc1F | 1.9% (inactive) | 231

Experiment: reduction of polyQ htt aggregates in cells – imaging, exon1htt(103Q)mCFP cells, high-content imaging, primary screen (AID 483);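 further: compound exposure lasted 3 days before fixation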;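 on nuclei count: percent of the per-plate median nuclei count of sample wells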
Conditions: exon1htt(103Q)mCFP cell line, aggregate imaging, at 2 µM; inhibition of aggregation: stronger effect = higher value; nuclei count: measured here: cell count, toxicity

Row | SMILES | nuclei count [%] | inhibition of aggregation
41 | CS(=O)(=O)Nc1ccc(C(=O)NCCc2ccccc2)cc1 | 108 | -9.2% (inactive)
42 | Cc1ccc(S(=O)(=O)NCCC(=O)OCn2nnc3ccccc3c2=O)cc1 | 102 | 5% (inactive)
43 | O=C(N1CCOCC1)N1CCC(NC(=O)C23CC4CC(CC(C4)C2)C3)CC1 | 99 | -0.3% (inactive)
44 | COc1ccc(C(=O)N2CCOCC2)cc1Br | 90.8 | 5.4% (inactive)
45 | Cc1ccc(S(=O)(=O)CCc2nnc(NC(=O)c3cnccn3)s2)cc1 | 116 | -22.9% (inactive)
46 | O=C(C1CCN(S(=O)(=O)Cc2ccccc2)CC1)N1CCN(c2ncccn2)CC1 | 67 | 0.1% (inactive)
47 | COc1ccc(C2CC(=O)c3c(C)nc(N4CCN(c5ccccc5)CC4)nc3C2)cc1 (stereo not given) | 109 | -5.3% (inactive)
48 | Nc1nonc1C(=O)NCCNCc1cc(Br)ccc1OCc1ccccc1F | 89.6 | 18.5% (inactive)
49 | CCCCN(CC)S(=O)(=O)c1ccc2c(c1)CCCN2C(C)=O | 111 | 17.1% (inactive)
50 | Cc1c(Cc2ccccc2)sc(N)c1C(N)=O | 115 | -0.8% (inactive)
51 | CCOC(=O)N1CCN(c2cc3nccnc3cc2F)CC1 | 113 | -5.3% (inactive)
52 | N#Cc1nc(COc2ccccc2)oc1NCCN1CCOCC1 | 96.4 | -34.9% (inactive)
53 | O=C(Nc1ccccc1)N1C(=O)C2(OCCO2)c2ccccc21 | 91.7 | -15.7% (inactive)
54 | CCOC(=O)C1CCCN(C(=O)c2cc3c(C)nc4ccccc4c3o2)C1 (stereo not given) | 100 | 8.7% (inactive)
55 | CC12C(=O)N(CCC(=O)O)C(=O)C1C1C=CC2C1 (stereo not given) | 99.2 | 3.1% (inactive)
56 | CCCC(=O)N1CCN(c2ccc(NC(=O)c3ccc(Br)o3)cc2)CC1 | 58.2 | 7.1% (inactive)
57 | Cc1ccc(Cn2ncc3c(NCCCN4CCOCC4)ncnc32)cc1 | 84.8 | 13.9% (inactive)
58 | C/C(N)=C(/C#N)C(=O)COC(=O)COc1ccc(Cl)cc1 | 97.4 | 11.4% (inactive)
59 | Nc1c(C(=O)NCCc2ccccc2)nnn1Cc1ccccc1 | 69.8 | 24.6% (inactive)
60 | Cc1ccc(-n2c(Cc3cccn3C)nnc2SCC(=O)NCc2ccc3c(c2)OCO3)cc1 | 103 | -10.3% (inactive)

Row | SMILES | nuclei count [%] | inhibition of aggregation
61 | COc1ccc(/C=N/n2c(=O)[nH]c3c([nH]c4ccc(C)cc43)c2=O)cc1CN1CCOCC1 | 74.3 | 16.8% (inactive)
62 | C=CCn1c(C)cc(C(=O)CSc2nc3ccccc3c(=O)[nH]2)c1C | 92 | 11.4% (inactive)
63 | O=C(NCc1ccco1)C1CCN(S(=O)(=O)N2CCC3(CC2)OCCO3)CC1 | 84.3 | 28.1% (inactive)
64 | CCOC(=O)c1c(C)oc2ccc(OCC(=O)N(CC)CC)cc12 | 95.5 | -2.3% (inactive)
65 | COc1ccc(-c2cc(C(=O)NCc3ccc(Cl)cc3)no2)cc1OC | 106 | -5.6% (inactive)
66 | O=C(Nc1cccnc1N1CCOCC1)c1ccco1 | 104 | 4.6% (inactive)
67 | COc1ccc2c(-c3cccnc3)cc(=O)[nH]c2c1 | 84.5 | -5.5% (inactive)
68 | CC1(C)CC(=O)C2=C(C1)Nc1nc(SCCN3CCOCC3)[nH]c(=O)c1C2c1cccs1 (stereo not given) | 50.7 | -11.8% (inactive)
69 | CCOc1ccc(C(=O)N(Cc2ccc(N(C)C)cc2)C2CCS(=O)(=O)C2)cc1 (stereo not given) | 75 | 2.5% (inactive)
70 | CC(C)Oc1ccc(-c2nn(-c3ccccc3)cc2/C=c2\sc3ncnn3c2=O)cc1 | 88.3 | 5.1% (inactive)
71 | CN(C)c1nc(Nc2ccc(Cl)cc2)nc(OCC#N)n1 | 78.6 | -6.1% (inactive)
72 | Cc1ccc(C)n1NC(=O)c1ccco1 | 94.1 | 0% (inactive)
73 | CCC1(C)Cc2c(C#N)c(N)n(-c3ccccc3)c(=O)c2CO1 (stereo not given) | 100 | 13.9% (inactive)
74 | O=C1CC(c2ccc(S(=O)(=O)N3CCN(c4ccccc4)CC3)cc2)CN1 (stereo not given) | 102 | 7.2% (inactive)
75 | COc1cccc(NC(=O)Cc2nnc(SCC(=O)c3ccccc3)n2C)c1 | 88.6 | -12.5% (inactive)
76 | CCCC1CC(C)(C(=O)Cn2[nH]c(=O)ccc2=O)OC1=O (stereo not given) | 120 | -42.5% (inactive)
77 | CS(=O)(=O)N(CC(=O)NC1CC1)c1cccc(F)c1 | 113 | 0.3% (inactive)
78 | COc1ccc2c(c1)CCc1c(C(=O)NCc3cccnc3)noc1-2 | 103 | -6.5% (inactive)
79 | CC(=O)Nc1ccc(S(=O)(=O)N(CC(=O)O)Cc2ccccc2)cc1 | 107 | 4.7% (inactive)
80 | O=S(=O)(NCCc1ccncc1)c1cc(Br)ccc1F | 106 | -9.7% (inactive)
